# PINK1 expr mod: A Quantitative High throughput Screen to Identify Chemical Modulators of PINK1 Expression | PINK1 immunofluorescence, high-content cytometry, 24 h | Potency, µM (doses to about 76.6 µM), without a hit: at the highest dose activation (PINK1 increase), hits mostly activators | hit rate 0.2% among 410,000; active = well fitted activation curve with a large enough effect; inconclusive = small, poorly fitted or top-dose-only effect; cell line not stated here; note: potency is the fitted concentration of half-maximal effect; % of control where 0% means no effect; nearly all actives have a fitted effect of over 65% in size
#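 Stable cell line, 250 cells/well, 12 h attachment; compounds pinned at 5 concentrations, 24 h; CCCP control. Fixed with nuclear dye, primary antibodies 12 h at 10 degrees C, secondary plus cell stain; laser-scanning cytometer read.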
# PI4K2A inh: qHTS for small molecular inhibitors of PI4K2A; activity change, negative = inhibition, % at 76.9 µM; AID 1346378, 2018; hit rate 0.13% among 420,000; Phosphatidylinositol 4-kinase type 2-alpha (Homo sapiens), Q9BTU6; purified PI4K2A, ADP-Glo luminescence, 1 h; active compounds read low; in the data active = activity change below about -50%; inconclusive = mostly about -30% to -49%;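 note: -100% = wells without enzyme as full effect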
#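 PI4K2A activity was measured by ADP-Glo luminescence: enzyme (4 ug/mL stock) and phosphatidylinositol (1.2 mM stock) in Tris pH 7.5/MgCl2/EGTA/Triton X-100 buffer were reacted with ATP (300 microM stock) for one hour at ambient temperature.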
# GLS inh: qHTS for Inhibitors of Glutaminase (GLS) | GLS enzymatic activity, qHTS titration | hit rate 0.21% among 410,000 | AID 624170, 2012 | Potency, µM (series often up to 45.5 µM), for the others: top-dose activity change, negative = inhibition, actives largely listed as inhibitors; note: potency is the fitted concentration of half-maximal effect; % is set by controls: 0 for no effect and ±100 for the full control effect
#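 Glutamate formation by hKGA was monitored fluorometrically using coupled glutamate oxidase, HRP and Amplex Red. Substrate was added as 1 mM L-glutamine solution; incubation was 30 min at RT after an initial read.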
# CCT modulator: High-Throughput Screening for Modulators of Cytosolic Chaperonin Activity. purified chaperonin ATPase assay, HTRF ADP detection, 30 min. activity change, % (no concentration beside the values), hits read low. hit rate 0.3% among 360,000; in the data active = activity change below about -30%; note: % is set by controls: 0 for no effect and ±100 for the full control effect
#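 TRiC (40 or 20 nM final, by batch activity) in 30 mM Tris pH 7.4, 100 mM KCl, 5 mM MgCl2, 1 mM DTT was treated with compound at 76 uM single dose, then 10 uM ATP, 30 min at 37 °C. ADP was read by HTRF Transcreener.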
# PGK inhibitor: qHTS Assay to Find Inhibitors of Phosphoglycerate Kinase; AID 602233, 2012; Potency, µM (doses to about 57.5 µM), for the others: at the top dose activity change, negative = inhibition, most hits filed as inhibitors; PGK/GAPDH coupled, Kinase-Glo luminescence, 60 min; hit rate 0.043% among 380,000; note: potency is the fitted concentration of half-maximal effect; % is set by controls: 0 for no effect and ±100 for the full control effect; nearly all actives have a fitted effect of over 60% in size
# Target sequence (P07378 whole entry, looked up): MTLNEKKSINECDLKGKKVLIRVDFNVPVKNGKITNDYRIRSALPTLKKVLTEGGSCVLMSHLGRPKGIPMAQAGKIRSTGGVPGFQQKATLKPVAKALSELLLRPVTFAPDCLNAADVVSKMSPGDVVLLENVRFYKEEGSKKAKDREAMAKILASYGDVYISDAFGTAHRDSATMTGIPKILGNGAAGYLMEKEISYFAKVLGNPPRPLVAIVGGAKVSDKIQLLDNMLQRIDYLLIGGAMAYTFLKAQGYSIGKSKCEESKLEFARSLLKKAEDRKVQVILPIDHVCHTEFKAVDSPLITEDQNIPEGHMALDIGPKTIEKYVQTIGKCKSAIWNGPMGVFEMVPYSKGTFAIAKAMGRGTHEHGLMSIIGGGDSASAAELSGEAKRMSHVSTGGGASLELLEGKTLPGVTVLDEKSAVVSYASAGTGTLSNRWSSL
#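 Recombinant glycosomal PGK reaction used 1,3-bisphosphoglycerate generated in-well by GAPDH (100nM final) in 100mM TEA pH 7.6, 5mM MgCl2, 0.01% Tween-20. After 60 minutes at room temperature, ATP was read by Kinase-Glo Plus luminescence end-point.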
# Starred values were filed as active, the others as inactive; i = inactive; u = inconclusive; x = no result shown; [ ] = dose if it differs, or a comment. An excerpt weighted towards active compounds, which were near 0.78% of everything screened. Unless noted, calls come from the whole dose curve; as a rule, active = well fitted curve in the direction sought with a large enough effect; inconclusive = small, poorly fitted or top-dose-only effect, or another doubt; inactive = no such curve, though single readings can be large; an effect the other way counts as inactive or inconclusive.
SMILES,PINK1 expr mod,PI4K2A inh,GLS inh,CCT modulator,PGK inhibitor
COc1cccc(C(=O)O/N=C(\N)c2ccccn2)c1,7.4%,-72.7*,-3.4%,1.0,14.1µM*
COCCCn1c(=O)/c(=C\c2ccccc2OC(F)F)s/c1=C(/C#N)C(N)=O,35.5µM*,1.1,5.0%,-1.2,6.8%
O=C(c1ccc(=O)oc1)N1CCCc2ccccc21,-1.0%,-24.2,15.8µM*,0.0,u
Cc1cnc(SCc2ccccn2)nc1C1CCCN(C(=O)c2ccc3c(c2)OCCO3)C1 (centres undefined),0.0%,x,x,x,x
COc1cc(S(N)(=O)=O)cc(C(=O)O)c1OC,x,3.5,x,x,x
CCOc1cccc(/C=N/NC(=S)Nc2ccccc2[N+](=O)[O-])c1O,12.5%,-1.4,11.4%,3.9,4.2%
Oc1ccc(/C=C/c2ccnc3ccccc23)cc1,-2.5%,5.6,-18.7%,0.3,-6.5%
Cc1ccc(-c2ccc(C(=O)Nc3ccccc3)o2)c2ccccc12,3.1%,-55.3*,-13.1%,0.2,-7.2%
CC(=O)c1ccccc1-c1ccc2c(c1)CC(CNC(=O)c1ccnc(Cl)c1)O2 (centres undefined),1.6%,x,x,x,x
Cc1ccc(C(=O)Nn2cnc3scc(-c4cccs4)c3c2=O)c(O)c1,0.5%[38.3 µM],-1.6,4.1%,-46.9*,x
COc1ccc(C(=O)NCC2Cc3cccc(-c4cncnc4)c3O2)c(OC)c1OC (centres undefined),-1.1%,x,x,x,x
O=C(NCCc1nnc2n1CCN(Cc1ccccn1)CC2)c1ccc(F)cc1,1.2%,x,x,x,x
CO[C@H]1[C@H](NC(=O)c2ccco2)c2ccccc2C12CCN(Cc1ccc3cccc(F)c3n1)CC2,2.2%,x,x,x,x
COc1ccc(/C=C2\CCn3c2nc2cc(C(=O)O)ccc2c3=O)cc1O,3.8%,-7.6,6.31µM*,-1.6,-5.4%
CC(C)Oc1ccc(F)cc1-c1cc(C(=O)NCc2ccc(C(F)(F)F)cc2)[nH]n1,3.5%,5.9,5.5%,-1.5,x
CO[C@H]1[C@H](NC(=O)c2ccsc2)c2ccccc2C12CCN(Cc1cc3ccccc3o1)CC2,-0.1%,x,x,x,x
O=C1CC(C(=O)N2CCN(c3ccccc3Cl)CC2)CN1Cc1ccccc1 (centres undefined),-0.6%,-2.2,-0.3%,-0.5,2.3%
O=C1CCC(=O)N1CNc1ccc(Oc2ccccc2)cc1,u,4.3,-10.0%,-36.3*,1.3%
COc1ccc(NC(=O)CSc2nnc(CCC(=O)O)c(=O)n2N)cc1,-0.4%,0.1,-4.9%,-56.1*,x
COc1cc(/C=C/C(=O)OCC(=O)N2CCCc3ccccc32)ccc1OCC#N,-0.4%,1.6,-0.3%,0.0,-2.3%
O=C(c1cccc(F)c1)N(Cc1cc2cc3c(cc2nc1N1CCOCC1)CCC3)CC1CCCO1 (centres undefined),1.6%,x,x,x,x
Cc1cc(C(=O)Nc2cccc(-c3nc(CNC(=O)c4sc(C)nc4C)c(C)o3)c2)c(C)o1,0.2%,x,x,x,x
Cc1ccc(CCNC(=O)CS(=O)Cc2nc(-c3ccccc3Cl)oc2C)cc1 (centres undefined),-0.9%,-2.7,2.7%,-60.0*,-7.5%
CCN(N=O)c1ccc(/C=C/c2ccnc3ccccc23)cc1,-0.5%,x,x,x,x
CC(/C=C/c1ccccc1)=N\Nc1nc(-c2ccccc2)cs1,18.4%[38.3 µM],7.5,3.4%,-70.1*,0.9%
SMILES,PINK1 expr mod,PI4K2A inh,GLS inh,CCT modulator,PGK inhibitor
COc1cccc(COC(=O)c2ccc(S(=O)(=O)N3CCC(C)CC3)cc2)c1OC,0.2%,3.0,-2.3%,-61.1*,-8.5%
COC(=O)c1ccc(C(=O)NCC2Cc3cc(F)cc(-c4cncnc4)c3O2)cc1 (centres undefined),0.5%,x,x,x,x
CC(C)Oc1ccc(F)cc1-c1cc(C(=O)NCc2cc(C(F)(F)F)cc(C(F)(F)F)c2)[nH]n1,35.5µM*,1.9,-10.1%,0.7,x
Cc1cc(C)c2c(c1)NC(C(=O)O)C1CC=CC21 (centres undefined),0.2%,-29.2,10µM*,-2.8,u
COc1ccc(/C=C2\SC(=S)N(CCCC(=O)N3CCN(C)CC3)C2=O)cc1OC,-2.5%,5.6,-10.4%,0.6,-5.5%
COC(=O)c1sccc1NC(=O)Nc1ccc(OC)cc1,1.8%,-57.4*,-2.2%,0.0,u
COc1cc(/C=N/NC(=S)NCCN2CCOCC2)cc(OC)c1O,0.4%,-2.8,3.98µM*,-3.7,-5.1%
COc1cc(C(=O)NCC(=O)OCc2ccccc2Cl)cc(OC)c1OC,2.3%,-14.8,0.8%,-35.5*,-9.3%
CCCC(=O)Nc1ccccc1NC(C)=O,0.0%,2.8,4.3%,-30.8*,-0.7%
Cc1cccc(NC(=O)c2cc(C)nc3ccccc23)c1,-2.3%,-5.6,12.3%,-39.3*,-6.4%
CCOc1ccc(Cc2nnc(SCC(=O)Nc3ccc(OC)cc3)n(N)c2=O)cc1,18.0%,5.5,-4.0%,0.4,i
CCN(CC)S(=O)(=O)c1ccc(OC)c(NC(=O)C(C)Oc2ccc3c(C)cc(=O)oc3c2)c1 (centres undefined),16.9%,5.1,2.4%,-31.5*,-8.1%
C(=N\NC1=Nc2cccc3cccc1c23)/c1cccnc1,-0.4%,-0.1,-0.9%,-69.6*,i
COc1ccc(-n2c(-c3ccccc3)nnc2-c2ccc(Cl)cc2)cc1,1.2%,-12.0,-9.9%,-0.8,-7.2%
CC(C)=CCC/C(C)=C\CC/C(C)=C\CC/C=C(\C)CC/C=C(\C)CCC=C(C)C,x,x,6.2%,x,x
CC(C)(C)c1n[nH]c(=S)n(/N=C/c2cccs2)c1=O,3.9%,-1.6,-4.9%,-35.4*,-6.0%
CCC[N+](C)(C)c1ccc(/C=C/c2ccnc3ccccc23)cc1,3.16µM*,x,x,x,x
O=C(O)c1c(Cl)c(Cl)c(Cl)c(Cl)c1-c1c2cc(I)c(=O)c(I)c-2oc2c(I)c(O)c(I)cc12,x,x,14.1µM*,x,x
CN(C)CCOC(c1ccccc1)c1ccc(Br)cc1 (centres undefined),x,3.4,x,x,x

# High-throughput results (PubChem)
